# Measured values as given in PubChem BioAssay AID504467 (National Center for Advancing Translational Sciences (NCATS), 2011).
# Hit rate of the full screen: of about 330,000 compounds, about 7,700 (2.3%) were called active. About 26% were inconclusive and are not listed. The call rests on the fitted dose curve; in most records, active means well fitted inhibition curve with a large enough effect; inconclusive means small, poorly fitted or top-dose-only effect, or effect the other way; inactive means flat fitted curve, though single readings scatter. The list comes from a sample in which actives are over-represented; it also holds similar structures and randomly drawn compounds.
# Assay: qHTS screen for small molecules that inhibit ELG1-dependent DNA repair in human embryonic kidney (HEK293T) cells expressing luciferase-tagged ELG1; further: nearly all actives have a fitted effect of over 55% in size
# Details: HEK293T ELG1-luciferase reporter, luminescence, 16 h, DNA damage induced by 5-fluorouridine; series mostly up to 46.1 µM; activity change, negative = inhibition: at the top concentration
# Outline: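 Cells (2,000 per well) received 5-fluorouridine plus test compound or DMSO and were incubated 16 hr at 37 °C, 5% CO2. Luciferase activity was read by luminescence 30 min after ONE-Glo addition; signal suppression marked inhibition of damage-induced ELG1 function.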
# On the % scale 0 is the no-effect control and ±100 the full control effect; potency means the concentration at half of the fitted maximal effect.
Structure (SMILES),"activity change, negative = inhibition",Potency
Cn1nc(-c2ccc(Cl)cc2)c2cc(C(=O)NCc3ccco3)sc21,–,25.9 µM (active)
COc1cc(NC(=O)C2=CC(c3ccc(C)cc3)=NS(=O)(=O)N2C)cc(OC)c1OC,–,13 µM (active)
O=C(NCC(F)(F)F)Nc1nnc(C(F)(F)F)s1,–,18.4 µM (active)
CCn1nc(C(=O)Nc2ccc(N3CCOCC3)cc2)c2ccccc2c1=O,-3.51% (inactive),–
Cc1cc(C)c(S(=O)(=O)n2cc(C(C)C(N)C(=O)O)c3ccccc32)c(C)c1 (centres undefined),5.41% (inactive),–
CCOc1cccc(NC(=O)CC#N)c1,-2.32% (inactive),–
CCOC(=O)CC1(NC(=O)c2cc(COc3cncc(Cl)c3)on2)CCCCC1,-8.66% (inactive),–
Cn1cccc1/C=N/NC(=O)CNc1cccc2ccccc12,–,13 µM (active)
Cc1c(Cl)c([N+](=O)[O-])nn1CCCC(=O)Nc1cc(Cl)ccc1Cl,1.54% (inactive),–
COCCn1c(SCC(=O)Nc2cc(Cl)ccc2OC)nc2c(c1=O)SC(C)C2 (centres undefined),–,25.9 µM (active)
CC(=O)Nc1ccc(-c2csc(NC(=O)Nc3ccccc3)n2)cc1,–,7.3 µM (active)
CC(C)C(=O)NC(=S)Nc1ccccc1F,3.5% (inactive),–
Cc1c(C(=O)N2CCCC2)c(S(=O)(=O)NCC(C)c2ccccc2)c(C)n1C (centres undefined),21.9% (inactive),–
Cc1c(NC(=O)C(C)OC(=O)c2ccccc2O)c(=O)n(-c2ccccc2)n1C (centres undefined),22.8% (inactive),–
Cc1ccc(Nc2ccc(C(N)=O)cc2[N+](=O)[O-])cc1,-8.38% (inactive),–
Cc1ccc(S(=O)(=O)N2CCC(C)CC2)cc1C(=O)NCc1ccccn1,-0.498% (inactive),–
COc1ccc(CNC(=O)COC(=O)c2sccc2C)cc1OC,10.7% (inactive),–
COc1cccc(NC(=O)CSc2nnc(C3CCCCC3)n2N)c1,19.8% (inactive),–
COc1cc(OC)c(C(=O)OC(C)C(=O)Nc2cc(C(F)(F)F)ccc2Cl)cc1OC (centres undefined),–,14.6 µM (active)
Cc1ccc(S(=O)(=O)N(C)CC(=O)NCC(c2ccc(F)cc2)N2CCOCC2)cc1 (centres undefined),1.93% (inactive),–
CCc1nnc(NC(=O)CSc2nc3c(c(=O)n2-c2ccccc2OC)SCC3)s1,–,20.6 µM (active)
CC(C)(C)n1ncc2c(=O)n(Cc3ccc(Cl)cc3)cnc21,–,20.6 µM (active)
OC(COc1ccc(F)cc1Cl)CN1CCc2ccccc2C1 (centres undefined),1.72% (inactive),–
Cc1nc(SCC(=O)NC2CCCCC2C)c(C#N)c(C)c1C (centres undefined),16.4% (inactive),–
N#CC(Cc1cc2ccccc2n1S(=O)(=O)c1ccccc1)OCc1ccccc1 (centres undefined),-3.89% (inactive),–

Structure (SMILES),"activity change, negative = inhibition",Potency
Cn1c(-c2sc3cc(C(F)(F)F)cnc3c2-c2ccccc2)n[nH]c1=S,-13.7% (inactive),–
CN(C(=O)CSc1nnc(-c2ccc3c(c2)OCO3)o1)C1CCS(=O)(=O)C1 (centres undefined),5.71% (inactive),–
COc1ccc(NC(=O)CNC(=O)Cc2ccccc2)cc1OC,1.57% (inactive),–
CC(Sc1ccccc1F)C(=O)Nc1cccc(S(=O)(=O)N2CCOCC2)c1 (centres undefined),2.08% (inactive),–
COc1cc(NC(=O)C2=CC(c3ccco3)=NS(=O)(=O)N2C)cc(OC)c1OC,-1.38% (inactive),–
CCOC(=O)CN(Cc1ccc(OC)c(OC)c1)S(=O)(=O)c1ccc(OC)cc1,3.12% (inactive),–
CC(OC(=O)c1ccc([N+](=O)[O-])cc1)C(=O)NCC1CCCCC1 (centres undefined),-18.6% (inactive),–
O=C1COc2ccc(C(=O)CSc3ccc(Br)cc3)cc2N1,-17% (inactive),–
CC1CCCCC12NC(=O)N(CC(=O)OCc1c(F)cccc1Cl)C2=O (centres undefined),-1.13% (inactive),–
Cc1ccc(S(=O)(=O)NCc2ccc(C(=O)NC3CCC(C)CC3)cc2)cc1 (centres undefined),0.703% (inactive),–
O=S(=O)(c1ccc(NC(=S)NN=C(C2CC2)C2CC2)cc1)N1CCOCC1,7.52% (inactive),–
CCOc1ccc(NC(=O)COc2ccc(C(=O)N3CCC(C(N)=O)CC3)cc2OC)cc1,0.553% (inactive),–
COC(=O)[C@]1(Cc2ccccc2)N[C@H](CN(C)S(=O)(=O)c2ccc(OC(F)(F)F)cc2)[C@@H]2C(=O)N(Cc3ccccc3)C(=O)[C@@H]21,1.29% (inactive),–
COc1ccc(CN2C(CC(=O)Nc3cccnc3)c3ccc(C(F)(F)F)cc3S2(=O)=O)cc1 (centres undefined),-8.14% (inactive),–
Cc1ccc(NC(=S)NCCc2ccc(Cl)cc2)c(C)c1,1.86% (inactive),–
COc1ccc(-c2oc3ncnc(NCCCO)c3c2-c2ccc(OC)cc2)cc1,–,18.3 µM (active)
CCOC(=O)[C@H]1[C@H]2COc3cc(OC)ccc3[C@@H]2N2C(=O)CN(Cc3ccc(Cl)cc3)C(=O)[C@@]12C,-4.83% (inactive),–
COc1ccccc1N1CCN(C(=O)c2cc3c(-c4ccc(Cl)cc4)nn(C)c3s2)CC1,–,11.6 µM (active)
COc1ccc(-c2[nH]nc3c2C(c2ccncc2)C(C#N)=C(N)O3)cc1 (centres undefined),0.962% (inactive),–
COc1ccc(C(CNC(=O)c2ccc(S(=O)(=O)Nc3ccccc3C)cc2)N2CCOCC2)cc1 (centres undefined),-13.2% (inactive),–
Brc1ccc2c(c1)[C@H]1OCC[C@H]1[C@@H](c1cccs1)N2,–,20.6 µM (active)
COc1ccccc1N1CCN(C(=O)C2Cc3ccccc3CN2C(=O)c2ccco2)CC1 (centres undefined),8.8% (inactive),–
COc1ccc(NC(=O)CN(C)C(=O)c2cc(C3CC3)nn2-c2ccccc2)cc1,-18.5% (inactive),–
COC(=O)c1ccc(NC(=O)C23CC4CC(C2)CC(n2cnc(Cl)n2)(C4)C3)cc1,–,5.8 µM (active)
C=CC[C@H](CC(=O)NCCO)C(=O)N[C@@H](COC(=O)[C@@H](CC=C)Cc1ccc(F)cc1)Cc1c[nH]c2ccccc12,-27.5% (inactive),–

Structure (SMILES),"activity change, negative = inhibition",Potency
Cn1c(=O)oc2cc(S(=O)(=O)N3CCC(C(=O)Nc4ccc(OC(F)(F)F)cc4)CC3)ccc21,9.71% (inactive),–
COc1ccccc1C(CNC(=O)c1cccc(NS(=O)(=O)c2ccc(Br)cc2)c1)N(C)C (centres undefined),-5.67% (inactive),–
CCN(C(=O)COC(=O)CCC(=O)c1cccs1)C1CCCCC1,0% (inactive),–
COc1cccc(N(CC(=O)Nc2cccc(F)c2)S(C)(=O)=O)c1,0.188% (inactive),–
COc1ccc(C(=O)NC2CCN(C(=S)Nc3ccccc3)CC2)cc1,4.41% (inactive),–
COc1ccc(CCNC(=O)CSCc2ccc(Br)cc2)cc1OC,-25.8% (inactive),–
COc1ccc(C(=O)CC(=O)C(=O)Nc2cc([N+](=O)[O-])ccc2OC)cc1,22.3% (inactive),–
O=C1OC[C@@H]2CCCN2C(=O)[C@H](CC(=O)N(CCO)Cc2ccccc2)C/C=C\CC[C@@H]1Cc1ccc(F)cc1,7.5% (inactive),–
CN(c1ccccc1)S(=O)(=O)c1ccc(Cl)c(C(=O)OCC(=O)NCc2ccco2)c1,10.8% (inactive),–
CCOC(=O)N1CCN(Cc2nc3c(c(=O)n(C)c(=O)n3C)n2Cc2ccccc2)CC1,–,10.3 µM (active)
C=CCn1c(SCn2nnc3ccccc3c2=O)nnc1-c1ccc(Cl)cc1,21.7% (inactive),–
CC(NC(=O)COC(=O)c1ccc2ccccc2n1)c1ccccc1 (centres undefined),17.5% (inactive),–
CCCOc1ccc(C(=O)C(CCC(CNCC)C(=O)c2ccc(OCCC)cc2)CNCC)cc1 (centres undefined),–,23.1 µM (active)
CC(C)CN(C(=O)COC(=O)c1ccc(Cl)c(N)c1)c1c(N)n(Cc2ccccc2)c(=O)[nH]c1=O,-14.9% (inactive),–
COC(=O)c1c(NC(=O)C2CC(C)=C(C)CC2C(=O)O)sc2c1CCCCC2 (centres undefined),-0.0644% (inactive),–
C=CCSc1nsc(NC(=O)Nc2cccc(C(C)=O)c2)n1,–,7.3 µM (active)
CC(=O)c1sc(NC(=O)CCN2C(=O)C3CC=CCC3C2=O)nc1-c1ccccc1 (centres undefined),-10.9% (inactive),–
CCCNC(=O)CSc1nc(Cc2ccccc2)nc2ccccc12,-13.7% (inactive),–
COc1cc(C2CC(=O)Oc3cc(OC)c(OC)c(OC)c32)cc(OC)c1OC (centres undefined),17.8% (inactive),–
O=C(NCc1ccncc1)c1cccc(NS(=O)(=O)c2ccc(F)c(F)c2)c1,19.7% (inactive),–
O=C(CNC(=O)C1COc2ccccc2O1)N/N=C/c1cc(Br)c(O)c(Br)c1 (centres undefined),-3.97% (inactive),–
Cc1sc2ncnc(SCC(=O)Nc3ccc(CN4CCCC4)cc3)c2c1C,-2.86% (inactive),–
Cc1ccccc1NC(=O)NCC1CCN(Cc2cccc(Cl)c2)CC1,16.6% (inactive),–
CC1(c2ccc3ccccc3c2)NC(=O)N(CC(N)=O)C1=O (centres undefined),-0.705% (inactive),–
COc1ccc(C)cc1NC(=O)CN1c2cccc3cccc(c23)S1(=O)=O,-27.2% (inactive),–

Structure (SMILES),"activity change, negative = inhibition",Potency
Cc1ccc(C(=O)OCC(=O)N2CC(C)CC(C)C2)cc1S(=O)(=O)N1CCCCC1 (centres undefined),-2.94% (inactive),–
O=C(Nc1nc2ccc(S(=O)(=O)N3CCCC3)cc2s1)C1CCCO1 (centres undefined),-0.48% (inactive),–
Cc1nnc(SCC(=O)Nc2cccc(N)c2)n1-c1ccccc1,-9.23% (inactive),–
CCCCC(=O)NNC(=S)NC(=O)C(c1ccccc1)c1ccccc1,-4.87% (inactive),–
COc1ccccc1NS(=O)(=O)c1ccc(C)c(C(=O)NNC(=O)c2csc(N3CCOCC3)n2)c1,4.5% (inactive),–
C[C@H](CO)N1C[C@H](C)[C@@H](CN(C)S(=O)(=O)c2ccc(F)cc2)Oc2c(NC(=O)Nc3ccccc3)cccc2C1=O,-18.3% (inactive),–
COc1ccc(C2=NN(C(=O)CSc3nc(=O)n4ccc(C)cc4n3)C(c3ccc(C)cc3)C2)cc1 (centres undefined),-11.2% (inactive),–
O=C(CSc1nc2ccccc2c(=O)[nH]1)Nc1nc(-c2ccc(Br)cc2)cs1,0% (inactive),–
COc1ccc(-c2c(C#Cc3ccsc3)c3cc(-c4ccc(CN5CCOCC5)cc4)ccc3n2C)cc1,15.4% (inactive),–
COc1ccc(C(=O)NC2CC2)cc1OC1CCN(C/C=C/c2ccccc2)CC1,-8.27% (inactive),–
CN(CC(=O)NCCc1ccc(S(N)(=O)=O)cc1)CC(=O)Nc1ccc(F)c(F)c1F,6.42% (inactive),–
Cc1cccn2c(=O)c(/C=C3\SC(=S)N(CC(C)C)C3=O)c(NCCCOC(C)C)nc12,-21.3% (inactive),–
CCc1cc2c(NC3CCCC3)ncnc2s1,4.18% (inactive),–
O=C(NC(=S)Nc1ccc(S(=O)(=O)N2CCOCC2)cc1)c1ccccc1[N+](=O)[O-],5.03% (inactive),–
COc1ccc(S(=O)(=O)N2CCOCC2)cc1NC(=O)CSc1cc(C)ccc1C,-11.9% (inactive),–
Cc1nc(C(=O)Nc2ccc(Cl)cc2)sc1C1(C)CC(c2ccccc2)=NO1 (centres undefined),–,18.3 µM (active)
Cc1ccn2cc(C(=O)NC3CCN(Cc4ccccc4)CC3)nc2c1,–,20.6 µM (active)
CCCSC(=S)NC1CCS(=O)(=O)C1 (centres undefined),–,23.1 µM (active)
CCN(CC)S(=O)(=O)c1ccc(CNC(=O)CN2C(=O)NC3(CCc4ccccc43)C2=O)cc1 (centres undefined),3.44% (inactive),–
CCOC(=O)C1=CN(Cc2ccc(Br)cc2)S(=O)(=O)N(C)C1C (centres undefined),5.04% (inactive),–
CCNS(=O)(=O)c1ccc(CCC(=O)N2CCN(c3cc(Cl)ccc3C)CC2)cc1,–,11.6 µM (active)
CC(C)(C)NC(=O)C(c1ccc(Cl)cc1)N(CCO)C(=O)c1snc(C(N)=O)c1N (centres undefined),-6.16% (inactive),–
CS(=O)(=O)c1ccc2nc(NC(=O)C3CCCCC3)sc2c1,–,3.66 µM (active)
COc1ccc(C2=NS(=O)(=O)N(C)C(C(=O)NC(C)c3ccccc3)=C2)cc1 (centres undefined),-10.1% (inactive),–
